Values joined by “and” are separate entries in the source; they are usually repeats but may differ in a detail not shown here. Identical values can stand only once. Inconclusive results are not listed. Entries that show only a call come without a potency. Where a structure was tested more than once in an assay, its records may differ in their call. Active and inactive are the calls of the source. Unless noted, calls come from the whole dose curve; as a rule, active = well fitted curve in the direction sought with a large enough effect in the repeat runs; inconclusive = weak or mixed curves; inactive = no such curve, though single readings can be large; an effect the other way counts as inactive or inconclusive.
How the values were obtained:
[1] = qHTS assay to identify small molecule agonists of the peroxisome proliferator-activated receptor delta (PPARd) signaling pathway - cell viability counter screen (AID 743211); note: nearly all actives have a fitted effect of over 55% in size; note: potency is the fitted concentration of half-maximal effect
Outline: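 Luminescent ATP viability assay (CellTiter-Glo, 30 min RT) in UAS-bla HEK293H cells carrying the PPAR delta reporter construct, 3000 cells/well, after a 17 h compound treatment at 37 C.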

[2] = molecular target: Peroxisome proliferator-activated receptor delta (Homo sapiens) (UniProt Q03181); assay: qHTS assay to identify small molecule agonists of the peroxisome proliferator-activated receptor delta (PPARd) signaling pathway (AID 743212; calls by dose curve)
Outline: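 A PPARd-bla HEK293H line with beta-lactamase under an Upstream Activator Sequence is treated with compounds at 37 C. Substrate loading for 2 h at room temperature precedes the fluorescence measurement.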

[3] = molecular target: Peroxisome proliferator-activated receptor delta (Homo sapiens) (UniProt Q03181); assay: qHTS assay to identify small molecule antagonists of the peroxisome proliferator-activated receptor delta (PPARd) signaling pathway (AID 743215; active = well fitted inhibition curve with a large enough effect in the signal ratio in the repeat runs, not every such curve was filed as active; the % refers to the signal ratio;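 note: cells stimulated with agonist L165041 at 300 nM final during compound exposure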; note: potency is the fitted concentration of half-maximal effect)
Outline: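 With L165041 present at 300 nM final, compounds were incubated 17 h at 37 C on PPARd UAS-bla HEK293H cells. A FRET-based beta-lactamase substrate was then applied for 2 h at room temperature and fluorescence intensity recorded.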

[4] = molecular target: Bile acid receptor (Homo sapiens) (UniProt Q96RI1); assay: qHTS assay to identify small molecule antagonists of the farnesoid-X-receptor (FXR) signaling pathway (AID 743217; active = well fitted inhibition curve with a large enough effect in the signal ratio in the repeat runs, not every such curve was filed as active; the % refers to the signal ratio; note: potency is the fitted concentration of half-maximal effect)
Outline: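 In this cell-based antagonist screen, inhibition of CDCA-driven (50 uM final) UAS-beta-lactamase expression in HEK 293T cells was measured by FRET fluorescence following 16 h compound exposure at 37 °C.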

[5] = qHTS assay to identify small molecule agonists of the farnesoid-X-receptor (FXR) signaling pathway - cell viability counter screen (AID 743218); note: nearly all actives have a fitted effect of over 45% in size; note: potency is the fitted concentration of half-maximal effect
Outline: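 After 16 h at 37 C with test compounds, FXR-bla HEK 293T cells were given LiveBLAzer B/G substrate for 2 h at RT and then CellTiter-Glo; luminescence was taken after 30 min.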

[6] = molecular target: Bile acid receptor (Homo sapiens) (UniProt Q96RI1); assay: qHTS assay to identify small molecule agonists of the farnesoid-X-receptor (FXR) signaling pathway (AID 743220; active = well fitted activation curve with a large enough effect in the signal ratio in the repeat runs, not every such curve was filed as active; the % refers to the signal ratio)
Outline: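 Beta-lactamase reporter under UAS control in GeneBLAzer FXR HEK 293T cells (5000/well) measured with LiveBLAzer FRET substrate after 2 h at room temperature. Compound exposure lasted 16 h at 37C.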

[7] = qHTS assay to identify small molecule antagonists of the farnesoid-X-receptor (FXR) signaling pathway - cell viability counter screen (AID 743221; active = well fitted cell-killing curve with a large enough effect in the repeat runs, not every such curve was filed as active; note: nearly all actives have a fitted effect of over 50% in size; note: potency is the fitted concentration of half-maximal effect)
Outline: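 In GeneBLAzer FXR-UAS-bla HEK 293T cells stimulated with 50 uM chenodeoxycholic acid (final), compounds acted for 16 h at 37 C. Viability was assessed afterwards by CellTiter-Glo luminescence.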

[8] = molecular target: Vitamin D3 receptor (Homo sapiens) (UniProt P11473); assay: qHTS assay to identify small molecule agonists of the vitamin D receptor (VDR) signaling pathway (AID 743222; calls by dose curve)
Outline: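 VDR-bla cells were seeded, left 4 h, treated with compounds in DMSO for 16 h, incubated 2 h at RT with B/G FRET substrate, and read for fluorescence.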

[9] = molecular target: Vitamin D3 receptor (Homo sapiens) (UniProt P11473); assay: qHTS assay to identify small molecule antagonists of the vitamin D receptor (VDR) signaling pathway (AID 743223; active = well fitted inhibition curve with a large enough effect in the signal ratio in the repeat runs, not every such curve was filed as active; the % refers to the signal ratio; note: potency is the fitted concentration of half-maximal effect)
Outline: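 Agonist 1alpha,25-dihydroxyvitamin D3 (3 nM in well) was added with each compound to VDR-bla cells preincubated 4 h. Cells stood 16 h at 37C, then FRET substrate 2 h at room temperature; fluorescence intensity recorded.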

[10] = qHTS assay to identify small molecule agonists of the vitamin D receptor (VDR) signaling pathway - cell viability counter screen (AID 743224); note: nearly all actives have a fitted effect of over 50% in size; note: potency is the fitted concentration of half-maximal effect
Outline: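 Here cell health was gauged by luminescent ATP detection (CellTiter-Glo, 30 min RT) in VDR-bla cells that had been incubated with test compounds for 16 h at 37C and 5% CO2.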

[11] = qHTS assay to identify small molecule antagonists of the vitamin D receptor (VDR) signaling pathway - cell viability counter screen (AID 743225); note: nearly all actives have a fitted effect of over 50% in size; note: potency is the fitted concentration of half-maximal effect
Outline: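 Luminescent cell viability (CellTiter-Glo) in VDR-bla HEK 293T cells after 16 h compound exposure at 37C in the presence of 3 nM final 1-alpha,25-dihydroxy vitamin D3.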

[12] = qHTS assay to identify small molecule agonists of the NFkB signaling pathway - cell viability counter screen (AID 1159515; calls by dose curve; note: nearly all actives have a fitted effect of over 55% in size; note: potency is the fitted concentration of half-maximal effect)
Outline: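 5 hr compound treatment of NFkB-bla ME-180 cells (2,000/well, seeded overnight beforehand), followed by reporter substrate for 1.5 hr. CellTiter-Glo added afterward; luminescence after 30 min RT.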

[13] = qHTS assay to identify small molecule agonists of the endoplasmic reticulum stress response signaling pathway (AID 1159516; active = well fitted activation curve with a large enough effect in the signal ratio in the repeat runs, not every such curve was filed as active; the % refers to the signal ratio)
Outline: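 Reporter HeLa cells (ESRE-beta-lactamase) underwent 5 hr compound incubation at 37 C and 5% CO2 in quantitative HTS format. Detection followed 2 hr of FRET substrate loading at room temperature.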

[14] = qHTS assay to identify small molecule agonists of the endoplasmic reticulum stress response signaling pathway - cell viability counter screen (AID 1159517; calls by dose curve; note: nearly all actives have a fitted effect of over 50% in size; note: potency is the fitted concentration of half-maximal effect)
Outline: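 CellTiter-Glo was added to wells already read for beta-lactamase FRET, and luminescence was recorded 30 min later. Cells: ESRE-bla HeLa, 1,500 per well, compound exposure 5 hr at 37 C.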

[15] = qHTS assay to identify small molecule antagonists of the retinoid-related orphan receptor gamma (ROR-gamma) signaling pathway - cell viability counter screen (AID 1159520); note: nearly all actives have a fitted effect of over 50% in size; note: potency is the fitted concentration of half-maximal effect
Outline: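 Tet-on ROR gamma CHO cells (1,000/well) were plated 4 hr, given compounds in DMSO for 2 hr at 37 C, then induced with 1 uM final doxycycline for 16 hr. Viability was read as ATP by CellTiter-Glo luminescence after 30 min.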

[16] = molecular target: Nuclear receptor ROR-gamma (Homo sapiens) (UniProt P51449); assay: qHTS assay to identify small molecule antagonists of the retinoid-related orphan receptor gamma (ROR-gamma) signaling pathway (AID 1159521; note: nearly all actives have a fitted effect of over 50% in size; note: potency is the fitted concentration of half-maximal effect)
Outline: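 CHO cells expressing RORγ under a TET-on promoter, luciferase under RORE control. Dox 1 uM final, 16 h; compounds added 2 h prior. Luminescence decrease measured.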

[17] = qHTS assay to identify small molecule agonists of the AP-1 signaling pathway (AID 1159526; calls by dose curve)
[18] = molecular target: Retinoic acid receptor RXR-alpha (Homo sapiens) (UniProt P19793); assay: qHTS assay to identify small molecule agonists of the RXR signaling pathway (AID 1159527; calls by dose curve; note: nearly all actives have a fitted effect of over 35% in size; note: potency is the fitted concentration of half-maximal effect)
Outline: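 Beta-lactamase reporter assay, agonist format. Engineered HEK 293T line, charcoal-stripped FBS at 2%, overnight (16 hr) exposure, fluorescence at 460 and 530 nm after 405 nm excitation.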

[19] = qHTS assay to identify small molecule antagonists of the peroxisome proliferator-activated receptor delta (PPARd) signaling pathway - cell viability counter screen (AID 743213); note: nearly all actives have a fitted effect of over 50% in size
Outline: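 Viability counter-screen, qHTS format: PPARd-bla HEK293H, L165041 300 nM final, 17 h compound exposure at 37 C, CellTiter-Glo luminescence after 30 min RT.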

[20] = qHTS assay to identify small molecule agonists of the AP-1 signaling pathway - cell viability counter screen (AID 1159525; calls by dose curve; note: nearly all actives have a fitted effect of over 55% in size; note: potency is the fitted concentration of half-maximal effect)
Outline: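 ME-180 AP-1-bla, 2500 cells/well, Opti-MEM + 0.5% dialyzed FBS; overnight 37 °C; cpd 15-pt titration, 5 h 37 °C; CellTiter-Glo 30 min RT; luminescence read; normalised to TOAB and DMSO controls.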

Sequence of Bile acid receptor (Homo sapiens) (Q96RI1 whole entry, looked up): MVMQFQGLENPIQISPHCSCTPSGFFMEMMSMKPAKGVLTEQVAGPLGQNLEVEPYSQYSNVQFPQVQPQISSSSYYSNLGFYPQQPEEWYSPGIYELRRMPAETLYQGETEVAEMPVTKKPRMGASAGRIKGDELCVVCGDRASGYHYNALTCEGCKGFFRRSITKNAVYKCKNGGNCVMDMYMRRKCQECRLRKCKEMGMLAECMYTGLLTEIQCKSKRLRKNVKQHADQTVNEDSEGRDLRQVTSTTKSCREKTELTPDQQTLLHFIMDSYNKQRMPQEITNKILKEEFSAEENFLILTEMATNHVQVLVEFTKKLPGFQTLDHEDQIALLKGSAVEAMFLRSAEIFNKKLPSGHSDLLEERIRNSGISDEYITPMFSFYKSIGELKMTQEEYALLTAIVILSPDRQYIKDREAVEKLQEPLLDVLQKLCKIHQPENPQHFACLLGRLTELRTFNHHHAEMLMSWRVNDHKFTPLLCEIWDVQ
Sequence of Peroxisome proliferator-activated receptor delta (Homo sapiens) (Q03181 whole entry, looked up): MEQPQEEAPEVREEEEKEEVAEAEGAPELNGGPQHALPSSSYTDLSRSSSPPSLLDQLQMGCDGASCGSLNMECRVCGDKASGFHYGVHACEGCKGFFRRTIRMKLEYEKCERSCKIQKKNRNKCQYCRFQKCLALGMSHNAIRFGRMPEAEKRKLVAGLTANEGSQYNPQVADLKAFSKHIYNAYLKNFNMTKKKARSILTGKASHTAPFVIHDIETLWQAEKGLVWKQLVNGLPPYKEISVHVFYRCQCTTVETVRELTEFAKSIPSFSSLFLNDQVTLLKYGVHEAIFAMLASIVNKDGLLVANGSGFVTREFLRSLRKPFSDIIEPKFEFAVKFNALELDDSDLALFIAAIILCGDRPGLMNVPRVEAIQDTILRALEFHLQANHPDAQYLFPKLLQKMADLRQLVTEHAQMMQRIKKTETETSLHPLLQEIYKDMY
Sequence of Retinoic acid receptor RXR-alpha (Homo sapiens) (P19793 whole entry, looked up): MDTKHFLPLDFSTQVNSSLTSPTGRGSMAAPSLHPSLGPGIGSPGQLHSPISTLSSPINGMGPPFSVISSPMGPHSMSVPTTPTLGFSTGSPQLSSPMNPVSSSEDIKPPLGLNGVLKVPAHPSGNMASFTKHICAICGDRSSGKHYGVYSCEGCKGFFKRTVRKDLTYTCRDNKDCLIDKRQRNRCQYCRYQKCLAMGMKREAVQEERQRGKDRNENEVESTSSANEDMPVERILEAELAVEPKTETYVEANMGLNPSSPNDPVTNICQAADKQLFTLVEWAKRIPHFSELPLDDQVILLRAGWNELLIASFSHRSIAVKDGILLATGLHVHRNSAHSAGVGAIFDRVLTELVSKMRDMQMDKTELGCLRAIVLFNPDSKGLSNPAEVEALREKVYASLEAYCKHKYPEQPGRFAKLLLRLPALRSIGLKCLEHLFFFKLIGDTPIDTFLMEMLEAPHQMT
Sequence of Vitamin D3 receptor (Homo sapiens) (P11473 whole entry, looked up): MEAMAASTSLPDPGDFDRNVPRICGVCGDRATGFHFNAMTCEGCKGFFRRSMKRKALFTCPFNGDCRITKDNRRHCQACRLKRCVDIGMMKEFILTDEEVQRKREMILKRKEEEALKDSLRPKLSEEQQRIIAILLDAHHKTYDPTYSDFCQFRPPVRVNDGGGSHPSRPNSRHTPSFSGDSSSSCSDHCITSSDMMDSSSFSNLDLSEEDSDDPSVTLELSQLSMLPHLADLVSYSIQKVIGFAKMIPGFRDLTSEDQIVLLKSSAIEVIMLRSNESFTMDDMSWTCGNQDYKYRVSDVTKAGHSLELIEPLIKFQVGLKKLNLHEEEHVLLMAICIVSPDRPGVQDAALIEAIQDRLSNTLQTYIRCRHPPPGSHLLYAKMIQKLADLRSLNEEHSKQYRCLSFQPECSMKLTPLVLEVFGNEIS

| Compound | Potency [1] | Potency [2] | Potency [3] | Potency [4] | Potency [5] | Potency [6] | Potency [7] | outcome [8] | Potency [9] | Potency [10] | Potency [11] | Potency [12] | Potency [13] | Potency [14] | Potency [15] | Potency [16] | outcome [17] | Potency [18] | Potency [19] | Potency [20] |
| --- | --- | --- | --- | --- | --- | --- | --- | --- | --- | --- | --- | --- | --- | --- | --- | --- | --- | --- | --- | --- |
| Brc1ccc(Br)cc1 | inactive | inactive | inactive | inactive | inactive | inactive | inactive | inactive | inactive | inactive | inactive | inactive | inactive | inactive | inactive | inactive | inactive | inactive |  |  |
| CC(C)(O)C(=O)Nc1ccc([N+](=O)[O-])c(C(F)(F)F)c1 | inactive |  |  |  | inactive |  | inactive | inactive |  | inactive | inactive | inactive | inactive | inactive | inactive | 19.7 µM (active) | inactive |  | inactive | inactive |
| CCCCCCCC[N+](C)(CCCCCCCC)CCCCCCCC | 4.36 µM (active) and 2.46 µM (active) and 5.49 µM (active) |  |  |  | 7.75 µM (active) and 2.19 µM (active) and 7.76 µM (active) |  | 13.8 µM (active) and 7.77 µM (active) and 21.9 µM (active) |  |  | 6.15 µM (active) and 3.09 µM (active) and 5.49 µM (active) | 5.48 µM (active) and 6.93 µM (active) and 6.16 µM (active) | 17.3 µM (active) and 24.5 µM (active) | inactive | inactive and 13.8 µM (active) and 21.9 µM (active) | 24.3 µM (active) and 21.7 µM (active) and 10.9 µM (active) | 4.32 µM (active) and 2.17 µM (active) and 6.11 µM (active) |  |  |  | 17.3 µM (active) and 13.8 µM (active) and 19.5 µM (active) |
| COP(=O)(NC(C)=O)SC (centres undefined) | inactive | inactive | inactive |  | inactive |  | inactive |  | inactive | inactive | inactive | inactive | inactive | inactive | inactive | inactive | inactive | inactive | inactive |  |
| C[N+](C)(C)C | inactive |  |  |  |  |  | inactive |  | inactive | inactive | inactive | inactive | inactive | inactive | inactive | inactive | inactive | inactive |  | inactive |
| COC(=O)Nc1nc2ccccc2[nH]1 | inactive | inactive | inactive |  | inactive |  | inactive |  |  | inactive | inactive | inactive | inactive | inactive | inactive | inactive | inactive | inactive | inactive |  |
| Nc1ccc2ccccc2c1 | inactive |  |  |  |  |  | inactive |  | inactive | inactive | inactive | inactive | inactive | inactive | inactive | inactive | inactive | inactive |  | inactive |
| CCOP(=S)(OCC)SCn1c(=O)oc2cc(Cl)ccc21 | inactive |  |  | inactive |  | inactive | inactive | inactive | inactive | inactive | inactive | inactive | inactive | inactive | inactive | 32.9 µM (active) |  |  |  | inactive |
| CN(C)P(=O)(N(C)C)N(C)C | inactive | inactive | inactive | inactive | inactive | inactive | inactive | inactive | inactive | inactive | inactive | inactive | inactive | inactive | inactive | inactive | inactive | inactive |  |  |
| Clc1ccccc1-c1nnc(-c2ccccc2Cl)nn1 | inactive | inactive | inactive |  | inactive |  | inactive |  | inactive | inactive | inactive | inactive | inactive | inactive | inactive | inactive | inactive | inactive | inactive |  |
| CCNc1nc(Cl)nc(NC(C)(C)C#N)n1 | inactive | inactive | inactive |  | inactive |  | inactive |  |  | inactive | inactive | inactive | inactive | inactive | inactive | inactive | inactive |  | inactive | inactive |
| CC1=C(C(=O)Nc2ccccc2)SCCO1 | inactive | inactive | inactive | inactive |  | inactive | inactive |  | inactive | inactive | inactive | inactive | inactive | inactive | inactive | inactive | inactive | inactive | inactive |  |
| COc1ccc(C=O)cc1OC | inactive |  |  |  |  |  | inactive |  |  | inactive | inactive | inactive | inactive | inactive | inactive | inactive | inactive | inactive |  | inactive |
| CC[n+]1c(-c2ccccc2)c2cc(N)ccc2c2ccc(N)cc21 | 24.4 µM (active) | inactive | 24.4 µM (active) and 23.7 µM (active) | 7.73 µM (active) and 5.31 µM (active) |  |  | inactive |  | 12 µM (active) | 21.8 µM (active) | inactive | inactive | inactive | inactive | inactive | inactive | inactive |  | inactive | inactive |
| OC(c1ccc(Cl)cc1)(c1cncnc1)c1ccccc1Cl (centres undefined) | inactive | inactive | inactive |  | inactive |  | inactive | inactive | inactive | inactive | inactive | inactive | inactive | inactive | 15.6 µM (active) and inactive | 4.4 µM (active) and 54.5 µM (active) | inactive |  | inactive | inactive |
| O=NN1CCOCC1 | inactive | inactive | inactive |  |  |  | inactive | inactive | inactive | inactive | inactive | inactive | inactive | inactive | inactive | inactive | inactive | inactive | inactive |  |
| c1ccc(C2CO2)cc1 (centres undefined) | inactive | inactive | inactive |  |  |  | inactive |  | inactive | inactive | inactive | inactive | inactive | inactive | inactive | inactive | inactive | inactive and 17.4 µM (active) | inactive |  |
| c1ccc2c(c1)Nc1ccccc1S2 | inactive | inactive | inactive |  |  |  | inactive |  |  | inactive | inactive | inactive | inactive | inactive | inactive | inactive |  | inactive |  | inactive |
